The source of these data is PubChem BioAssay (Tox21).

SMILES strings stand for the structures. Results filed as inconclusive are left out. A number with no mark means an inactive call. Calls of active or inactive are those of the source. Calls follow the shape of the dose curve; as a rule, active = well fitted inhibition curve with a large enough effect in the repeat runs; inconclusive = weak or mixed curves, or effect the other way; inactive = no such curve, though single readings can be large or run the other way.
% is scaled to controls: 0 for no effect and ±100 for the full control effect; potency is read from the fitted curve at half-maximal effect.

Nuclear receptor subfamily 1 group I member 3 (Homo sapiens), sequence (Q14994 whole entry, looked up): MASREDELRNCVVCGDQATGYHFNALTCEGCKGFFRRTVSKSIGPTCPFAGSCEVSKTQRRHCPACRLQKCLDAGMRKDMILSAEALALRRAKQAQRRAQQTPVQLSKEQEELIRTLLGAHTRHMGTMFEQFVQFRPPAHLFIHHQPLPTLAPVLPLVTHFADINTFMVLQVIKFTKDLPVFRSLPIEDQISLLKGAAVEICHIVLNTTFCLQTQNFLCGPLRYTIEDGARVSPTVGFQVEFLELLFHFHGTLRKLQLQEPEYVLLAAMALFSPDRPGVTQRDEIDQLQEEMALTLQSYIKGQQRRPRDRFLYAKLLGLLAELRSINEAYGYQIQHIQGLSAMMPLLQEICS

The assay addresses Nuclear receptor subfamily 1 group I member 3 (Homo sapiens) (UniProt Q14994). The assay is described as follows: qHTS assay to identify small molecule antagonists of the constitutive androstane receptor (CAR) signaling pathway (AID 1224838).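 Also: HepG2 cells stably expressing hCAR with CYP2B6 luciferase reporter stimulated by CITCO; nearly all actives have a fitted effect of over 40% in size.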 To be noted: HepG2-CYP2B6-hCAR luciferase, CITCO-stimulated, 24 h; series mostly up to 92.4 µM; activity, negative = inhibition: at the top concentration. The source says:
U.S. Tox21 Program National Center for Advancing Translational Sciences [NCATS] NIH Chemical Genomics Center [NCGC] U.S. Environmental Protection Agency [EPA] National Institutes of Environmental Health Sciences [NIEHS] National Toxicology Program [NTP] U.S. Food and Drug Administration [FDA] Tox21 Assay Overview: The constitutive androstane receptor (CAR) is a nuclear receptor which regulates multiple drug metabolizing enzymes (DMEs) and transporters. Activating CAR will generally increase the transcription and subsequent translation of CYP2B6 and CYP3A4. These two DMEs represent about 50% of the drug metabolizing potential in the body. When CAR is deactivated, the metabolizing potential in the body will decrease, subsequently increasing the toxicity in the body or lowering the therapeutic potential of a pro-drug. Recently, there have also been studies performed indicating CARs role in energy metabolism and cancer therapy. Therefore, inhibiting CARs activity could have a potential effect on diabetes and cancer. Identifying environmental toxins and compounds which modulate CAR, through the use of the Tox21 10K compound collection, will be an important step in determining the toxicity and potential therapeutic effects these factors will have on the human body.
Tox21 Assay Protocol Summary: A double-stable (hCAR and CYP2B6-2.2kb) transfected cell line, derived from human hepatoma (HepG2) cells, was utilized for the duration of the quantitative high-throughput screens. The HepG2-CYP2B6-hCAR cells suspended in DMEM culture medium supplemented with 10% FBS, 5 ug/mL blasticidin, 0.5 mg/mL geneticin, 100 U/mL penicillin and 100 ug/mL streptomycin were dispensed at 2500 cells/4 uL/well in 1536-well white solid bottom plates using a Multidrop Combi. After the assay plates were incubated at 37 C/5% CO2 for 4 hrs, 23 nL of compounds at 15 concentrations (from 5-48 columns) or positive control (from 1 to 4 columns) were transferred to the assay plates using a Pintool station. One uL of CITCO, was added using a Flying Reagent Dispenser to generate a final concentration of 50 nM CITCO inside each well. After a 24 hr incubation period at 37 C/5% CO2, four uL of ONE-Glo reagent was added into the assay plates using a Flying Reagent Dispenser. After a 30 min incubation period at room temperature, the luminescence intensity in the assay plates was measured using a ViewLux plate reader.
Background: In qHTS, concentration-response curves come from the screen itself.
Regarding `COc1ccccc1N1CCN(CCCNc2cc(=O)n(C)c(=O)n2C)CC1`, the “activity, negative = inhibition” value is -3.93% [at 42.5 µM].

In the case of `CC(=O)N(CC(O)CN(C(C)=O)c1c(I)c(C(=O)NCC(O)CO)c(I)c(C(=O)NCC(O)CO)c1I)c1c(I)c(C(=O)NCC(O)CO)c(I)c(C(=O)NCC(O)CO)c1I` (stereo not given), the “activity, negative = inhibition” value is -26.4% [at 42.5 µM].

Turning to `Cc1cc(NS(=O)(=O)c2ccc(N)cc2)nc(C)n1`, the “activity, negative = inhibition” value was 74.9% [at 42.5 µM].

As to `NCCCN1CCN(CCCN)CC1`, the “activity, negative = inhibition” value is -24.8%.

Consider `CCOc1ccc2nc(N)sc2c1`, for which the “activity, negative = inhibition” value was 296%.

Regarding `FC(F)(F)c1ccccc1`, the “activity, negative = inhibition” value is -6.26%.

Regarding `C[C@@H]1CN(c2c(F)c(F)c3c(=O)c(C(=O)O)cn(C4CC4)c3c2F)C[C@H](C)N1`, the activity, negative = inhibition was 14.9% [at 19 µM].

For the molecule `C1CCOC1`, the “activity, negative = inhibition” value was 5.6%.

Regarding `O=C1CCC(C2CCCCC2)CC1`, the “activity, negative = inhibition” value is 1.2%.

`FC(F)(F)C(Cl)(Cl)Cl`: the “activity, negative = inhibition” value is -2.38%.

As for `CCN(O)CC`, the “activity, negative = inhibition” value was 1.51%.

For `CN1CCN(C2=Nc3cc(F)ccc3Cc3ccccc32)CC1`, the “activity, negative = inhibition” value was -3.12% [at 42.5 µM].

Consider `CC(C)(CO)[C@@H](O)C(=O)NCCC(=O)O`, for which the “activity, negative = inhibition” value is 2.43%.

Consider `CCCCCCCCCC/C=C/C#N`, for which the “activity, negative = inhibition” value was -5.54%.

On to `CC(=O)Nc1ccc(C)c(Cl)c1`, for which the “activity, negative = inhibition” value was 31.1%.

In the case of `NCCC(O)(P(=O)(O)O)P(=O)(O)O`, the “activity, negative = inhibition” value was 5.96% [at 42.5 µM].

With `COc1ccc(Nc2ccc(OC)cc2)cc1`, the “activity, negative = inhibition” value was 98.9%.

Turning to `CC(C)O`, the “activity, negative = inhibition” value was 0.484%.

For `CCOC(=O)COc1ccc2c(c1)CC(NCC(O)c1cccc(Cl)c1)CC2` (stereo not given), the “activity, negative = inhibition” value is -22.8%.

As to `CN(CCCN1c2ccccc2CCc2ccccc21)CC(=O)c1ccc(Cl)cc1`, the “activity, negative = inhibition” value is 110% [at 42.5 µM].

Take `Oc1ccccc1C=NCc1ccccc1`: the “activity, negative = inhibition” value is -12.9% [at 42.5 µM].

Take `OCc1c2ccccc2cc2ccccc12`: the “activity, negative = inhibition” value is 46.7%.

Turning to `O=Cc1ccc(F)c(Br)c1`, the “activity, negative = inhibition” value is -5.86%.

Turning to `CCCCCCCCCC#N`, the “activity, negative = inhibition” value is -16.3%.

Take `O=C(CCCl)NCc1ccccc1`: the “activity, negative = inhibition” value was -9.59% [at 42.5 µM].

For `N#CSCC(=O)O`, the “activity, negative = inhibition” value was -8.36% [at 42.5 µM].

As to `NS(=O)(=O)c1cc(-c2nn[nH]n2)c(NCc2cccs2)cc1Cl`, the Potency was 23.7 µM (active).

`CC1=C(O)C(=O)OC1C` (stereo not given): the “activity, negative = inhibition” value is -4.93%.

As to `CCOc1ccccc1N`, the “activity, negative = inhibition” value was -58.7%.

Regarding `CC(C)=CCC[C@](C)(O)[C@@H]1CC=C(C)CC1`, the “activity, negative = inhibition” value was 9.15%.

For `O=S(=O)(O)C(F)(F)F`, the “activity, negative = inhibition” value was 4.52%.

Regarding `NC(=O)Cc1cccc(C(=O)c2ccccc2)c1N`, the “activity, negative = inhibition” value is 52.1% [at 42.5 µM].

Take `OCC(CBr)(CBr)CBr`: the “activity, negative = inhibition” value is 29.4%.

Consider `CCCCCCn1c(=O)c2c(ncn2C)n(C)c1=O`, for which the “activity, negative = inhibition” value was 57.9% [at 42.5 µM].

For the molecule `O=C1CCCc2ccccc21`, the “activity, negative = inhibition” value was 1.32%.

Consider `CCCCCCOc1ccc(N)cc1`, for which the “activity, negative = inhibition” value is 134%.

With `CC(C)OC(C)C`, the “activity, negative = inhibition” value was -0.835%.

Turning to `CN1CCC[C@@H]1Cc1c[nH]c2ccc(CCS(=O)(=O)c3ccccc3)cc12`, the “activity, negative = inhibition” value was 8.12% [at 42.5 µM].

In the case of `OCCN1CCN(CCO)CC1`, the “activity, negative = inhibition” value is 5.83%.

Take `CCN(CC)CCNC(=O)COc1ccc(Cl)cc1`: the “activity, negative = inhibition” value was 7.5% [at 42.5 µM].
